Records with an inconclusive call do not appear. Entries that show only a call come without a potency. Activity calls are given as the source filed them. Unless noted, the call rests on the fitted dose curve; in most records, active means well fitted curve in the direction sought with a large enough effect; inconclusive means small, poorly fitted or top-dose-only effect, or another doubt; inactive means no such curve, though single readings can be large; an effect the other way counts as inactive or inconclusive.
Assays:
[1] = target: Mitogen-activated protein kinase 10 (Mus musculus) (UniProt Q61831); test: JNK3 AlphaScreen Assay (AID 530; active means well fitted curve in either direction with a large enough effect, not every such curve was filed as active;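 further: kinase came from lysate of stimulated human HepG2 cells; signal reports phosphorylation of biotinylated GST-cJun 1-79 at Ser73 with 10 µM ATP; series mostly up to about 57 µM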)
In short: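 Activity was read by AlphaScreen after JNK3-containing HepG2 lysate (cytokine pre-activated) phosphorylated biotinylated GST-cJun with 10 uM ATP at room temperature. Phospho-Ser73 cJun antibody with Protein-A acceptor beads provided detection.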

[2] = target: Cytochrome P450 3A4 (Homo sapiens) (UniProt P08684); test: qHTS Assay for Activators of Cytochrome P450 3A4 (AID 885); further: nearly all actives have a fitted effect of over 65% in size
Sequence of Cytochrome P450 3A4 (Homo sapiens) (P08684 whole entry, looked up): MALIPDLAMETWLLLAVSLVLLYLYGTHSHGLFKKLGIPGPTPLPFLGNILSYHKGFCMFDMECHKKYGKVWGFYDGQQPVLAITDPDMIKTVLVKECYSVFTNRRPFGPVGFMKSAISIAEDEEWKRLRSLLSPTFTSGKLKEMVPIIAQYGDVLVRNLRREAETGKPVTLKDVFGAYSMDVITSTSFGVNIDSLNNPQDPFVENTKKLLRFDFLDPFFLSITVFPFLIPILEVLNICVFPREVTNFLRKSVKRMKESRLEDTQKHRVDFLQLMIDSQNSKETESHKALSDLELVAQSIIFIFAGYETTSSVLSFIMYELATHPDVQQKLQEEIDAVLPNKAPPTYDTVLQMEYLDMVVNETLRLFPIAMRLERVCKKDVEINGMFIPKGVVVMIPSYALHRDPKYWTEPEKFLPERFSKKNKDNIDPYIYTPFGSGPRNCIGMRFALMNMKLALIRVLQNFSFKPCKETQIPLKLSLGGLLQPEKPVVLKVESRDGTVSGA
In short: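 Luminescent readout of luciferin formed from 25 uM Luciferin-PPXE (KM level) by 20 nM CYP3A4 in 200 mM KPO4, with 60 min NADPH-driven reaction at room temperature after 10 min compound exposure. Ketoconazole (57 uM) defined 100% inhibition.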

[3] = target: Cytochrome P450 3A4 (Homo sapiens) (UniProt P08684); test: qHTS Assay for Inhibitors and Substrates of Cytochrome P450 3A4 (AID 884); further: potency means the concentration at half of the fitted maximal effect; nearly all actives have a fitted effect of over 50% in size
In short: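 Luminescent readout of luciferin produced by CYP3A4 (20 nM) dealkylation of Luciferin-PPXE, 25 uM (its KM). NADPH-driven reaction ran 60 min at RT after 10 min compound preincubation; data scaled to 57 uM ketoconazole as 100% inhibition.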

Row | SMILES | outcome [1] | Potency [2] | Potency [3]
1 | CC(C)NC(=O)[C@H]1C[C@@H]1[C@H](NC(=O)OCc1ccccc1)c1ccccc1 | inactive | inactive | 
2 | CC1(C(=O)NCCN2CCOCC2)C=CC2(CCCCC2)N1C(=O)c1ccccc1 (stereo unspecified) | inactive | inactive | 7.94 µM (active)
3 | CCCCNC(=O)C(c1ccc(OCC(=O)OC)c(C(=O)OC)c1)N(CCc1ccccn1)C(=O)CCCCCN1C(=O)NC(c2ccc(-c3ccccc3)cc2)C(C(=O)OCc2ccccc2)=C1C (stereo unspecified) | inactive | inactive | 7.94 µM (active)
4 | COC(=O)c1ccc(C(NC(=O)OCc2ccccc2)/C(C)=C/[C@@H](C)C(=O)NCCc2c[nH]c3ccc(OC)cc23)cc1 (stereo partly specified) | inactive | inactive | 2 µM (active)

— PubChem BioAssay (NCATS)
